Among all 2,300 compounds or so, about 1,500 (65%) were called active. So high a share suggests a set chosen from earlier hits. The list shows a part of the results. Results with a measured potency or affinity are listed apart. Unmarked numbers belong to inactive results. No rule for the calls is given here.
Experiment: replicating M. tuberculosis growth inhibition, dose response, non-replicating M. tuberculosis project, H37Rv (AID 492952);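 also: Mycobacterium tuberculosis grown in culture; growth inhibition read after a week of incubation; 0% = bacteria alone untreated and 100% = bacteria with high antibiotic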
Settings: series mostly up to 50 µM; inhibition: at the top concentration

Structure (SMILES)	inhibition
O=C1NC(=O)N(Cc2ccco2)C(=O)/C1=C\c1cccn1CCOc1ccc(Cl)cc1	-2.12%
Cc1cc(Br)ccc1OCCCCN1CCC(C)CC1	13.3%
CCCCCOc1ccc(CSC2=NCCN2)cc1[N+](=O)[O-]	3.34%
C=CCN(CC=C)CC(=O)Nc1ccc(S(N)(=O)=O)cc1	-1.05%
NC(=O)CN1CCN(C2CC(=O)N(CCc3ccccc3)C2=O)CC1 (stereo not drawn)	-0.23%
COC(=O)c1cccc(COC(=O)c2cc3ccccc3oc2=O)c1	5.68%
O=C(COC(=O)C1CC2C=CC1C2)Nc1ccccc1 (stereo not drawn)	-4.32%
CCC(C)n1c(=S)[nH]c2ccccc2c1=O (stereo not drawn)	10.9%
O=c1oc2ccccc2c2c1nnn2CCO	4.47%
CCOC(=O)c1sc(NC(=O)CCN2CC(C)OC(C)C2)c(C(=O)OCC)c1C (stereo not drawn)	-3.06%
OCC1(CCOc2ccccc2)CCN(Cc2cc(Cl)ccc2O)CC1	-8.49%
O=[N+]([O-])c1ccc(-c2nc3ccc([N+](=O)[O-])cc3[nH]2)cc1	8.42%
O=[N+]([O-])c1ccc2nc(SCc3cn4ccccc4n3)[nH]c2c1	-0.45%
c1ccc(OCc2nn3c(-c4ccccn4)nnc3s2)cc1	10.3%
C/C(=N/NC(=O)c1cc2ccccc2cc1O)C1C(=O)c2ccccc2C1=O	-4.56%
O=C(NCC1CCCCC1)c1ccc([N+](=O)[O-])cc1	-4.51%
O=C(COC(=O)c1ccc(Br)o1)NC1CCCCC1	15.1%
Nc1c(Cl)cc(Cl)cc1C(=O)OCC(=O)N1CCCC1	-1.22%
O=C(CCSc1ccc(Cl)cc1)NC1CCCC1	6.09%
Oc1ccc2cc(Br)ccc2c1CN1CCCC1	-13.2%
CCCOC(=O)NC1CCS(=O)(=O)C1 (stereo not drawn)	-8.04%
CCCCN(C/C=C/c1ccccc1OC)Cc1ccccc1	4.31%
CCOC(=O)C1CCN(Cc2ccc(-c3ccccc3)cc2)CC1	-1.35%
CC(C)N=C1SC(CC(=O)Nc2ccccc2)C(=O)N1C(C)C (stereo not drawn)	-8.82%
O=C(COC(=O)c1ccccc1Br)Nc1ccccc1F	9.48%
CCOC(=O)C1=C(C)NC(=O)NC1c1ccc(-c2ccc(F)cc2)o1 (stereo not drawn)	10.4%

Structure (SMILES)	inhibition
Fc1ccc(-c2nnc(-c3ccc(F)cc3)o2)cc1	-2.38%
CCC(=O)c1ccc(OC(=O)c2ccc(Br)o2)cc1	9.11%
CCC(C)(C)NC(=O)c1ccc(Br)o1	-1.76%
O=C(NC1CCCC1)c1nc2c(nnn2Cc2cccc(Cl)c2)c(=O)[nH]1	18.1%
COc1ccc(O)c(C(=O)CC(=O)c2ccc(F)cc2)c1	23.9%
NC(=O)c1cccnc1Nc1cccc(F)c1	4.49%
c1ccc(-c2noc(CC3CCCCC3)n2)nc1	-1.22%
Sc1oc(-c2ccccc2)cc1C=Nc1ccccc1	0.97%
COc1ccc(NC(=O)CO/N=C2/CCCc3nonc32)c(OC)c1	-3.53%
O=C(N/N=C/c1cc(Br)cc(Br)c1O)c1cccc(N2CCCC2=O)c1	3.22%
O=C(N/N=C/c1ccccc1O)c1cccc(C(F)(F)F)c1	14.5%
O=C(COC(=O)c1ccccc1)NC12CC3CC(CC(C3)C1)C2	-0.01%
CCCNC(=O)OCC12CC3CC(CC(C3)C1)C2	-7.66%
CCCCCCCC(=O)N/N=C(\C)c1ccc(O)cc1O	-8.78%
CSC1=N/C(=C\c2ccc(Br)o2)C(=O)S1	5.39%
O=C(NNC1CC(=O)N(c2ccccc2)C1=O)c1ccco1 (stereo not drawn)	-0.27%
O=C(N/N=C/c1cn[nH]c1-c1ccccc1)c1ccco1	1.45%
CC(=O)Nc1cccc(-c2nc3ccccc3c(=O)o2)c1	7.03%
N[C@@H](Cc1ccccc1)c1nnc(SC/C=C/c2ccccc2)o1	7.63%
O=C(NCCc1ccccc1)c1nc(-c2cccs2)no1	2.65%
O=[N+]([O-])c1cncc([N+](=O)[O-])c1Nc1cccc(O)c1	28.7%
O=S(=O)(NCc1cccnc1)c1ccc(Cl)c(Cl)c1Cl	-3.75%
Clc1ccc(SCCOCCN2CCc3ccccc3C2)cc1	4.11%
Clc1ccc(OCCCCN2CCc3ccccc3C2)cc1	15.9%
CC1=NN(C(=O)c2ccccc2Cl)C(O)(c2ccccc2)C1 (stereo not drawn)	1.28%
CC1=NN(C(=O)c2ccccc2)C(O)(c2ccc(Br)cc2)C1 (stereo not drawn)	27.1%

Structure (SMILES)	inhibition
CCOc1ccc(N2CC(=O)Nc3ccccc3NCC2=O)cc1	5.63%
CCCCCCOc1ccc(N2C(=O)CC(N3CCN(C(=O)c4ccco4)CC3)C2=O)cc1 (stereo not drawn)	-5.2%
COc1ccc(OC(=O)C2CC(=O)N(c3ccc(C)cc3)C2)cc1 (stereo not drawn)	25.1%
CCc1ccc(N2C(=O)CC(N3CCC(C(=O)OC)CC3)C2=O)cc1 (stereo not drawn)	0.16%
CCCOc1ccc(N2C(=O)CC(N3CCCC(C(=O)N4CCCC4)C3)C2=O)cc1 (stereo not drawn)	-0.96%
C#CCOc1coc(COC(=O)c2ccccc2)cc1=O	-6.59%
CSC1=N/C(=C\c2ccc3c(c2)OCO3)C(=O)S1	-2.2%
O=C1CC(N2CCC(c3nc4ccccc4o3)CC2)C(=O)N1 (stereo not drawn)	-3.04%
NC(=O)/C(=N\OC(=O)c1ccco1)c1nc(-c2ccc(Br)cc2)cs1	7.99%
Cc1[nH]n(-c2ccccc2)c(=O)c1C=Nc1cnc2ccccc2c1	0.8%
C/C(=N\NC(=O)CCc1ccccc1)C1C(=O)c2ccccc2C1=O	2.42%
CC(C)(C)c1ccc(S(=O)(=O)NNC(=O)c2cc3ccccc3[nH]2)cc1	-2.17%
Cc1ccc(S(=O)(=O)NCc2ccc(C(=O)NCCCN3CCC(Cc4ccccc4)CC3)cc2)cc1	8.86%
CN(C)CCC(=O)N1c2ccccc2Sc2ccc(C(F)(F)F)cc21	-0.36%
Oc1ccc(Br)cc1-c1ccn[nH]1	11.7%
Cc1ccc(C(C)NC(=O)c2cc3ccccc3oc2=O)cc1C (stereo not drawn)	-6.44%
CC(NC(=O)c1cc2ccccc2oc1=O)c1ccccc1 (stereo not drawn)	2.61%
O=C(NC1CCOc2ccccc21)c1ccc(Cl)nc1 (stereo not drawn)	-5.08%
CCOc1ccc(NC(=O)COc2ccc3c(c2)OCO3)cc1	11%
O=C(Nc1ccc([N+](=O)[O-])cc1)c1ccc(Cn2cc([N+](=O)[O-])cn2)cc1	-2.2%
C=CCOc1ccc(CNCCO)cc1OCC	6.25%
CC(C)(C)c1cc(CN2CCN(CCO)CC2)cc(C(C)(C)C)c1O	2.66%
CCn1c(O)c(C(=O)CC2NCCc3ccccc32)c(=O)n(CC)c1=S (stereo not drawn)	5.15%
O=C(NNc1nc2ccccc2s1)Nc1ccc(F)cc1	-2.93%
Cc1ccc2nc(NC(=O)COC(=O)c3ccc(Br)o3)sc2c1	-1.01%
Cc1ccc(CNC(=O)c2cnccn2)cc1	-4.77%
